High-throughput results from PubChem.
KCNQ2 enhance: enhances the rat KCNQ2 potassium channel; B-score at 10 µM; CHO-K1 KCNQ2, FluxOR thallium flux fluorescence; hits give high values; O88943; 0.54% of 310,000 active;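 active = fluorescence ratio B-score at least 3 SD of library B-scores, with initial fluorescence B-score within 3 of them, cut at about 5.3 in these data; same plate scores as AID 2156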;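 note: B-score of peak minus minimum over baseline fluorescence ratio after K+ and Tl+ stimulus; positive B-score means potentiation of KCNQ2 with more thallium influx and brighter signal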
Target sequence (O88943 whole entry, looked up): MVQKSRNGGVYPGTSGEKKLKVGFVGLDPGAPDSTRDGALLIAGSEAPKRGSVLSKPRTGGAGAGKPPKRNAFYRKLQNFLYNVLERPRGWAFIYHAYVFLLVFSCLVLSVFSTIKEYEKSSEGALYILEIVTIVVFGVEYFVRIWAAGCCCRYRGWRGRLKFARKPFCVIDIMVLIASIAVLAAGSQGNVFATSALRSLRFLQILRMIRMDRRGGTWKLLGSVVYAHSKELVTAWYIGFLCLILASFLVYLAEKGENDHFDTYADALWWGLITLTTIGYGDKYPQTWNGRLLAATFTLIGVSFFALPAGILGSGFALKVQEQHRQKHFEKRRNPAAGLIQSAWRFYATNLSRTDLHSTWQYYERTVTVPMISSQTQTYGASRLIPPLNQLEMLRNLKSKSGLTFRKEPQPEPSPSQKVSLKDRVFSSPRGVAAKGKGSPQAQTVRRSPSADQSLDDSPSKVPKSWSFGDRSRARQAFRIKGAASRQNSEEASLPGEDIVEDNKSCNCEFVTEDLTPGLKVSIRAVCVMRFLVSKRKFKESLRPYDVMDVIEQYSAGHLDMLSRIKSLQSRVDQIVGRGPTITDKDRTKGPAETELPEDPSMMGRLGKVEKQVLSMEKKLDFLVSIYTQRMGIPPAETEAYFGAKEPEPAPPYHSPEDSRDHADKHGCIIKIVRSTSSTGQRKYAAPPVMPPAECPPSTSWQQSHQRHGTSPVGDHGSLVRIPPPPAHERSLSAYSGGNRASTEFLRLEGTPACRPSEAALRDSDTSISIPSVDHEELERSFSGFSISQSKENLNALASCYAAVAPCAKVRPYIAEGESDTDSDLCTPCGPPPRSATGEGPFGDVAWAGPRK
KCNQ2 inh: inhibitors of rat KCNQ2 potassium channel; O88943; AID 2156; B-score at 10 µM; CHO-K1 KCNQ2, FluxOR thallium flux, 20 min; hits give low values; 1.1% of 310,000 active;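 active = fluorescence ratio B-score at most minus 3 library SDs, with starting brightness B-score within 2 library SDs, cut at about -5.5 in these data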
Kir21 conf inh: confirmation of mouse Kir2.1 potassium channel inhibitors. AID 2032. 41% of 2,300 active. Tl flux remaining, % of negative control (hits give low values), % at 10 µM. Kir2.1-expressing cells, FluxOR thallium flux fluorescence; hits give low values. shares compounds with KCNQ2 enhance;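 active = Primary-screen hit whose thallium flux fell at least 3 control SD below untreated wells in both duplicates, with normal baseline fluorescence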;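 note: 0% = blank wells without stimulus and 100% = stimulated no-compound controls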
HEK293 ctr: parental HEK293 activity in Kir2.1 inhibitor counter-screen. parental HEK293 cells, FluxOR thallium flux fluorescence; 0% = unstimulated blank wells. FluxOR signal as % of negative control (100 = no effect), % at 10 µM. shares compounds with KCNQ2 enhance. 19% of 2,300 active. AID 2105;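 active = dye signal at least 3 control SD above or below untreated wells in both duplicates, raw fluorescence within 3, either direction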;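 note: percent is based on the flux ratio of peak minus minimum fluorescence over baseline F0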
CHO-K1 ctr: counter-screen for KCNQ2 potentiators: effect in parental CHO-K1 cells | shares compounds with KCNQ2 enhance | FluxOR thallium flux fluorescence; zero = vehicle mean+3SD, 100% = vehicle-minus-blank window | activity increase over 3SD of controls, % at 10 µM | 43% of 1,200 active;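 active = signal rise of at least 3 SD above the untreated control mean, in both duplicate wells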;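 note: counter screen of KCNQ2 potentiator hits so any rise reflects channel-independent effects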
KCNQ1 pot spec: tests whether KCNQ2 potentiators also act on human KCNQ1; activation over 3SD threshold, % at 10 µM; AID 2283; CHO KCNQ1 stable, FluxOR thallium flux fluorescence; beyond 3SD, as % of vehicle-control signal; shares compounds with KCNQ2 enhance; 28% of 1,200 active;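 active = fluorescence ratio rise of at least 3 SD of vehicle wells above their mean, in both replicate wells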;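 note: 0% = vehicle mean plus 3 SD and 100% = vehicle minus unstimulated blank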
KCNQ2 pot conf: rat KCNQ2 channel potentiator confirmation; CHO-KCNQ2 cells, FluxOR thallium flux fluorescence; 68% of 1,200 active; potentiation, less the hit threshold, % at 10 µM; shares compounds with KCNQ2 enhance;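 active = fluorescence ratio rising 3 SD or more over the vehicle control mean in both replicates, plus primary screen hit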;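 note: peak minus minimum thallium fluorescence divided by baseline after K/Tl stimulus; 0% = vehicle mean plus 3 SD and 100% = vehicle minus unstimulated blank difference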
Kir21 spec: mouse Kir2.1 off-target activity of KCNQ2 potentiators. shares compounds with KCNQ2 enhance. HEK293 Kir2.1, FluxOR thallium flux fluorescence. activity over 3SD threshold, % at 10 µM. 2% of 1,200 active. AID 2345;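 active = fluorescence ratio rise of at least 3 SD above the vehicle-control mean, seen in both replicates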;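 note: 0% = vehicle mean plus 3 SD and 100% = vehicle minus no-stimulus blank window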
KCNQ2 W236L pot: potentiates the retigabine-insensitive rat KCNQ2 W236L mutant channel; 10% of 940 active; current increase over 3SD of negative controls (%), hits give high values, % at 25 µM; CHO KCNQ2-W236L, automated patch clamp current; shares compounds with KCNQ2 enhance;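 active = current increase at least 3 SD of the untreated controls above them in both duplicate recordings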
Starred values were filed as active, the others as inactive; i = inactive; / = no result shown. The list is not random: actives were taken first. Their share in the collection is about 1.6%.

SMILES	KCNQ2 enhance	KCNQ2 inh	Kir21 conf inh	HEK293 ctr	others
C=CCn1c(=O)c(C(=O)Nc2ccccc2C(=O)OCC)c(O)c2ccccc21	/	i	/	/
COc1cc(C(=O)Nc2ccc(Nc3ccccc3)cc2)cc(OC)c1OC	/	i	/	/
NS(=O)(=O)c1ccc(CCNCc2ccccc2OCc2ccc(F)cc2)cc1	0.56	i	/	/
Cc1ccc(NC(=O)CNc2cccc(S(=O)(=O)N3CCCC3)c2)cc1F	5.5*	i	i	i	CHO-K1 ctr=-36;KCNQ1 pot spec=-11;KCNQ2 pot conf=0;Kir21 spec=-48
CC(C)c1ccc(OCC(O)CNC(C)c2ccccc2)cc1 (configuration not stated)	2.2	i	28%*	i
Nc1ccc(C(=O)N/N=C/c2cccc(Oc3ccccc3)c2)cc1	1.8	i	56%*	i
O=C(NCc1cccc(F)c1)C1CCN(C(=O)c2sccc2-n2cccc2)CC1	0.59	i	/	/
COc1cc(NS(=O)(=O)c2ccc(NC(=S)Nc3ccccc3)cc2)nc(OC)n1	/	i	/	/
O=C(CN1CCN(Cc2ccc(Cl)cc2)CC1)N1CCc2ccccc21	0.49	i	35%*	i
COc1ccc2c(c1)c1ncn(CCN3CCCC3)c(=O)c1n2C	1.2	i	/	/
CC(C)c1ccc(/C=C/C(=O)N2CCCCCC2)cc1	/	i	/	/
CCOc1ccccc1NC(=O)N1CCC(NC(=O)C2CCCCC2)CC1	0.89	i	/	/
Clc1cc(Br)ccc1OCCCNCc1ccccc1	/	i	/	/
O=C(Nc1ccc(S(=O)(=O)N2CCN(Cc3ccccc3)CC2)cc1)c1cnccn1	/	i	/	/
O=C1CCC(C(=O)O)N1 (configuration not stated)	0.63	i	/	/
Cc1c(NC(=O)COC(=O)c2ccc(Br)o2)c(=O)n(-c2ccccc2)n1C	/	i	i	i
COc1ccc(S(=O)(=O)N2CCC3(CC2)OCCN3S(=O)(=O)c2ccc(C)cc2)cc1OC	0.69	i	/	/
COc1cc(N/N=C/c2ccc(N(C)C)cc2)ncn1	/	i	/	/
O=C(CP(=O)(c1ccccc1)c1ccccc1)N/N=C/c1cc(Br)cc(Br)c1O	0.74	i	/	/
Nc1nc2ccccc2n1CCOc1ccc(Cl)cc1	2.5	i	/	/
CC(=O)N1c2ccc(N=Cc3cc(Br)cc(Br)c3O)cc2CC1C (configuration not stated)	12*	i	i	i	CHO-K1 ctr=-16;KCNQ1 pot spec=43*;KCNQ2 pot conf=14*;Kir21 spec=-33;KCNQ2 W236L pot=i
C#CCn1c(=NC(=O)CSC(C)=O)sc2cc(F)ccc21	20*	i	i	i	CHO-K1 ctr=-5;KCNQ1 pot spec=-21;KCNQ2 pot conf=62*;Kir21 spec=-34;KCNQ2 W236L pot=36%*
O=[N+]([O-])c1cccnc1S(=O)(=O)c1ccccc1	/	i	/	/
Cc1cc(NCCCn2ccnc2)n2nc(C)c(-c3ccccc3)c2n1	/	i	/	/
Cc1cc(Cl)c(S(=O)(=O)N2CCCC2)cc1OCC(=O)NC1CCCCC1	27*	i	i	139%*	CHO-K1 ctr=-17;KCNQ1 pot spec=-5;KCNQ2 pot conf=133*;Kir21 spec=-48;KCNQ2 W236L pot=i
SMILES	KCNQ2 enhance	KCNQ2 inh	Kir21 conf inh	HEK293 ctr	others
CC1=CC(C)(C)n2c(O)c(N=NC(N)=S)c3c(C)ccc1c32	0.15	i	/	/
COc1cccc(CNC(=O)Cn2ccc3cc(S(=O)(=O)N4CCCCCC4)ccc32)c1	/	i	/	/
COc1ccc(-n2c(=O)c3c4c(sc3n(CC(=O)NCC3CCCO3)c2=O)CCCC4)c(OC)c1 (configuration not stated)	/	i	/	/
Cc1ccc(C(C)NC(=S)NCc2ccc(F)cc2)cc1C (configuration not stated)	8.1*	i	68%*	i	CHO-K1 ctr=0.0*;KCNQ1 pot spec=45*;KCNQ2 pot conf=33*;Kir21 spec=-73;KCNQ2 W236L pot=i
COc1cc(N)ccc1NC(=O)c1cc2ccccc2o1	0.35	i	/	/
O=C(COC(=O)c1cc(S(=O)(=O)N2CCOCC2)ccc1O)NCCc1ccccc1	0.38	i	/	/
O=S(=O)(NCc1csc(-c2cccs2)n1)c1cccc(C(F)(F)F)c1	0.03	i	42%*	i
CCCCC(=O)N(CCOC)c1nnc(-c2ccccc2C)s1	/	i	/	/
CCOC(CCn1c(SCC(=O)Nc2cc(C)on2)nc2ccccc2c1=O)OCC	0.58	i	/	/
CCCCSc1nnc([C@@H]2CCCN2C(=O)OC(C)(C)C)o1	/	i	/	/
Cc1ccc(Sc2nc(C)c([N+](=O)[O-])c(C)c2C#N)cc1	/	i	/	/
CCN(C(=O)Cn1nc(C)c([N+](=O)[O-])c1C)c1c(N)n(Cc2ccccc2)c(=O)[nH]c1=O	/	i	/	/
Cc1ccc(C(=O)Nc2nc3ccccc3c(=O)s2)cc1	6.1*	i	i	254%*	CHO-K1 ctr=-14;KCNQ1 pot spec=-15;KCNQ2 pot conf=-2;Kir21 spec=-17
Cc1ccc(C(=O)NCCNC(=O)Cc2ccccc2)cn1	1.2	i	/	/
Cc1ccc(C(C)NC(=S)NC2CCCCC2)c(C)c1 (configuration not stated)	7.3*	i	/	/	CHO-K1 ctr=70*;KCNQ1 pot spec=-6;KCNQ2 pot conf=-2;Kir21 spec=-55;KCNQ2 W236L pot=8.5%*
O=C(Nc1cc(C(F)(F)F)ccc1N1CCCCC1)c1cccc([N+](=O)[O-])c1	2.3	i	/	/
COc1cc(/C=C/c2ccc3cccc(O)c3n2)cc(OC)c1OC	5.3*	i	i	i	CHO-K1 ctr=8.5*;KCNQ1 pot spec=0.7*;KCNQ2 pot conf=-11;Kir21 spec=-25
CCOC(=O)C1=C(C)NC(=O)NC1c1cn(-c2ccccc2)nc1-c1cccs1 (configuration not stated)	/	i	/	/
Cc1cccc(/C=N/NC(=O)Cc2ccc(Cl)cc2)c1O	7.2*	i	i	69%*	CHO-K1 ctr=-9;KCNQ1 pot spec=7.6*;KCNQ2 pot conf=2.5*;Kir21 spec=-25;KCNQ2 W236L pot=i
CCN(CC)CCN(C(=O)c1ccc2c(c1)CCCC2)c1nc2ccc(C)cc2s1	/	i	/	/
COc1ccc(N2C3=C(CC4=C2CCCC4=O)C(=O)CCC3)cc1	/	i	/	/
